Inconclusive results are not listed. Activity calls are given as the source filed them. Calls come from the whole dose curve; as a rule, active = well fitted curve in either direction with a large enough effect (not every such curve was filed as active); inconclusive = small, poorly fitted or top-dose-only effect, or another doubt; inactive = flat fitted curve, though single readings scatter.
Experiment: AP1 Signaling Pathway (AID 357)
Details: ME-180 (cervical carcinoma) AP-1-bla reporter, EGF-induced, beta-lactamase ratio, 5 h; series mostly up to 17.2 µM; activity change, negative = inhibition: at the top concentration
Procedure, shortened: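 Read-out was the 460nm/530nm emission ratio (excitation 405nm) after CCF4 loading for 2.5 hours at room temperature. Cells carried an AP-1-driven beta-lactamase reporter, were stimulated with EC50 EGF plus compound for 5 hours, and AC50 values came from titrations.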
% is set by controls: 0 for no effect and ±100 for the full control effect.

Structure (SMILES)	activity change, negative = inhibition	outcome
CCC(=O)O[C@H]1CC[C@H]2[C@@H]3CCC4=CC(=O)CC[C@]4(C)[C@H]3CC[C@]12C	16.8% (inactive)	
COP(=O)(OC)C(O)C(Cl)(Cl)Cl (stereo unspecified)	-21.6% (inactive)	
O=C(O)c1nn(Cc2ccc(Cl)cc2Cl)c2ccccc12	-9.47% [at 38 µM] (inactive)	
COc1ccc(CN2CCNCC2)c(OC)c1OC	-2.22% (inactive)	
OC(c1ccccc1)(c1ccccc1)C1CCNCC1	13.1% (inactive)	
c1ccc2nc(N3CCNCC3)ccc2c1		inactive
C[C@H](N)[C@H](O)c1ccc(O)c(O)c1		inactive
COc1ccc(C(=O)N2CCCC2=O)cc1		inactive
Clc1ccc(CSC(Cn2ccnc2)c2ccc(Cl)cc2Cl)cc1 (stereo unspecified)	-21.8% (inactive)	
CC(C)[N+](C)(CCC(C(N)=O)(c1ccccc1)c1ccccc1)C(C)C	-7.61% (inactive)	
C[N+]1(C)[C@@H]2CC[C@H]1CC(OC(=O)C(CO)c1ccccc1)C2 (stereo partly specified)		inactive
NC(=O)CN1CCCC1=O		inactive
CN1[C@@H]2CC[C@H]1CC(OC(=O)c1cc(Cl)cc(Cl)c1)C2 (stereo partly specified)	15.2% [at 38 µM] (inactive)	
COC(=O)C1=CCCN(C)C1		inactive
CCCCCCCCC(=O)NCc1ccc(O)c(OC)c1	-12.6% [at 38 µM] (inactive)	
O=C(CCCN1CCC(n2c(=O)[nH]c3ccccc32)CC1)c1ccc(F)cc1	-13.1% (inactive)	

Source: PubChem BioAssay (NCATS)
